This note sets out measurements from PubChem BioAssay (NCI).

Where “and” joins values, the source holds several entries; their conditions need not be identical. Equal entries are not always repeated. Compounds without any hit were thinned out: in the full panel of roughly 83,000, 20% have a hit.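 Single-concentration screen, 48 h exposure, 96-well plates. Endpoint: percent growth. Below 10 = active.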 Calls of active or inactive are those of the source.

Some test systems named below: HCT-15 colon; HT29 colon; SNB-75 CNS; SNB-19 CNS; U251 CNS; PC-3 prostate; SK-MEL-5 melanoma; UACC-62 melanoma; LOX IMVI melanoma; SK-MEL-28 melanoma.
Common to all, as to assay: NCI-60 one-dose screen, 48 h (100 = growth as untreated, 0 = no growth, -100 = all killed)
Details in all cases: 10 µM unless noted

Regarding `O=CNc1cccc(-n2cnc3cc(-c4ccc(O)cc4)ccc32)c1`, the growth with HCT-15 colon is 15.5% (inactive); with HT29 colon, 22.7% (inactive); in the test with SNB-75 CNS, 21.4% (inactive); in the test with SNB-19 CNS it was 43.3% (inactive); in the test on U251 CNS, 25.4% (inactive); in the test with PC-3 prostate, 49% (inactive). For the same molecule, the growth is 35.6% (inactive) with SK-MEL-5 melanoma, 38.2% (inactive) with UACC-62 melanoma, 21.2% (inactive) with LOX IMVI melanoma and 56.2% (inactive) in the test with SK-MEL-28 melanoma.

In the case of `O=C(CSc1nnc(-c2ccc(-c3nc4ccc(Cl)cc4[nH]3)cc2)o1)Nc1ccccc1`, the growth with HCT-15 colon is 25.2% (inactive); in the test with HT29 colon, 41% (inactive); in the test on SNB-75 CNS it was -16.8% (active); in the test on SNB-19 CNS, -42.4% (active); with U251 CNS, -79.2% (active); in the test with PC-3 prostate it was -13.6% (active). The growth with SK-MEL-5 melanoma is 13.2% (inactive); in the test on UACC-62 melanoma, 7.34% (active); in the test on LOX IMVI melanoma, -65.6% (active); with SK-MEL-28 melanoma, -89.2% (active).

As for `COc1ccc2c(c1)C(Sc1ccc(Br)cc1)c1c(nc(N)c(C#N)c1N)O2` (stereo not given), the growth in the test on HCT-15 colon was 76.3% (inactive); with HT29 colon it was 91.1% (inactive); with SNB-75 CNS, 80.4% (inactive); in the test on SNB-19 CNS it was 80.6% (inactive); in the test with U251 CNS, 77.2% (inactive); with PC-3 prostate, 48.2% (inactive). The growth in the test with SK-MEL-5 melanoma was 85.6% (inactive); with UACC-62 melanoma, 76.4% (inactive); in the test with LOX IMVI melanoma, 16.7% (inactive); with SK-MEL-28 melanoma it was 104% (inactive).

As to `COc1ccc(N=Nc2c(N)nn3c(N)c(C#N)c(-c4ccc(F)cc4)nc23)cc1`, the growth was 86.1% (inactive) with HCT-15 colon; 84.6% (inactive) with HT29 colon; 82.4% (inactive) with SNB-75 CNS; 59.5% (inactive) in the test with SNB-19 CNS; 48.7% (inactive) in the test on U251 CNS; 67% (inactive) in the test on PC-3 prostate. In addition, the growth is 34.7% (inactive) in the test with SK-MEL-5 melanoma, 61.5% (inactive) with UACC-62 melanoma, 75.1% (inactive) with LOX IMVI melanoma and 90.5% (inactive) in the test on SK-MEL-28 melanoma.

Take `O=C(c1ccc(O)cc1)C1[C@H](c2ccc(Cl)cc2)[C@@H](c2ccccc2)NC12C(=O)Nc1ccc(Br)cc12` (stereo not given in full): the growth in the test on HCT-15 colon is -67% (active); in the test on HT29 colon it was -68.1% (active); in the test with SNB-75 CNS, -13% (active); in the test with SNB-19 CNS, -2.97% (active); in the test on U251 CNS, -62% (active); in the test with PC-3 prostate, -16% (active). For the same molecule, the growth is -93.3% (active) in the test on SK-MEL-5 melanoma, -40% (active) in the test on UACC-62 melanoma, -100% (active) in the test on LOX IMVI melanoma and -5.57% (active) in the test with SK-MEL-28 melanoma.

`CN1CCN(C(=O)Oc2cc3c(c4ccccc24)[C@H](CCl)CN3C(=O)c2cc3cc(OCCCN4CCC4)ccc3[nH]2)[C@@H]2CSSC[C@H]21`: the growth is 2.11% (active) in the test with HCT-15 colon; 2.15% (active) with HT29 colon; -64.6% (active) in the test with SNB-75 CNS; -64.6% (active) with SNB-19 CNS; -42.8% (active) with U251 CNS; -12.2% (active) in the test on PC-3 prostate. Besides, the growth with SK-MEL-5 melanoma is -74.1% (active); in the test on UACC-62 melanoma, -81.9% (active); with LOX IMVI melanoma, -61.6% (active); in the test on SK-MEL-28 melanoma, -39.5% (active).

`Cc1ccc2c(c1)/C(=C/C(=O)c1cc3ccccc3oc1=O)C(=O)N2`: the growth in the test with HCT-15 colon was -20.4% (active); in the test with HT29 colon, 59.9% (inactive); with SNB-75 CNS it was 88.7% (inactive); with SNB-19 CNS, 87.8% (inactive); in the test with U251 CNS, 73.9% (inactive); with PC-3 prostate, 73.5% (inactive). Further, the growth in the test on SK-MEL-5 melanoma was 94.2% (inactive); in the test on UACC-62 melanoma, 49.7% (inactive); in the test on LOX IMVI melanoma, 27.4% (inactive); in the test on SK-MEL-28 melanoma it was 55.7% (inactive).

Turning to `O=C1Nc2cc(-c3ccc(NS(=O)(=O)c4ccc(-c5ccccc5)cc4)cc3)ccc2/C1=C/c1ccc[nH]1`, the growth in the test on HCT-15 colon is 14.6% (inactive); in the test with HT29 colon, 0.595% (active); with SNB-75 CNS it was 53.2% (inactive); with SNB-19 CNS, 72.5% (inactive); in the test with U251 CNS, 28.2% (inactive); in the test on PC-3 prostate, 31.1% (inactive). Besides, the growth with SK-MEL-5 melanoma was 46.2% (inactive); with UACC-62 melanoma, 55% (inactive); in the test on LOX IMVI melanoma, 20.2% (inactive); with SK-MEL-28 melanoma it was 52.1% (inactive).

As for `CC(C)(C)c1cc(-c2cc(-c3ccccc3)[nH]c(=O)c2C#N)cc(C(C)(C)C)c1`, the growth in the test with HCT-15 colon was 56.6% (inactive); in the test on HT29 colon, 88.8% (inactive); with SNB-75 CNS it was -32% (active); in the test on SNB-19 CNS, 25.7% (inactive); in the test with U251 CNS it was -22% (active); with PC-3 prostate, 53.3% (inactive). In addition, the growth in the test with SK-MEL-5 melanoma is 74.5% (inactive); with UACC-62 melanoma, 68.3% (inactive); in the test on LOX IMVI melanoma, 49.2% (inactive); in the test with SK-MEL-28 melanoma, 78.5% (inactive).

As for `CN(C)c1nc(NCCNS(=O)(=O)c2ccc(C3=Nc4c(N)nc(N)nc4NC(c4ccc(Cl)cc4)C3)cc2)nc(N2CCOCC2)n1` (stereo not given), the growth with HCT-15 colon was 61% (inactive); in the test with HT29 colon, 30% (inactive); with SNB-75 CNS, 57.9% (inactive); in the test on SNB-19 CNS, 46.6% (inactive); in the test with U251 CNS, 49.5% (inactive); in the test on PC-3 prostate it was 26.4% (inactive). Also, the growth with SK-MEL-5 melanoma is 20.1% (inactive); in the test on UACC-62 melanoma it was 66.6% (inactive); with LOX IMVI melanoma, -2.54% (active); in the test with SK-MEL-28 melanoma it was 66.4% (inactive).

Turning to `Cc1ccc2nc(SCc3ccccc3F)n(-c3ccccc3)c(=O)c2c1`, the growth was 83.3% (inactive) in the test on HCT-15 colon; 78.7% (inactive) in the test with HT29 colon; 156% (inactive) in the test with SNB-75 CNS; 96.8% (inactive) with SNB-19 CNS; 99.4% (inactive) in the test with U251 CNS; 77.9% (inactive) in the test on PC-3 prostate. Further, the growth in the test on SK-MEL-5 melanoma is 93.9% (inactive); in the test with UACC-62 melanoma, 74.3% (inactive); in the test on LOX IMVI melanoma, 84.9% (inactive); in the test on SK-MEL-28 melanoma it was 100% (inactive).

For the molecule `NC(=O)c1ccc(-c2ccc3ncnc(N4CCc5cc(F)c(Cl)cc54)c3c2)cn1`, the growth with HCT-15 colon is 59.9% (inactive); in the test on HT29 colon, 91.6% (inactive); in the test with SNB-75 CNS it was 106% (inactive); with SNB-19 CNS it was 74.3% (inactive); in the test with U251 CNS it was 87.4% (inactive); with PC-3 prostate, 50.8% (inactive). In addition, the growth with SK-MEL-5 melanoma is 76.2% (inactive); in the test with UACC-62 melanoma, 71.8% (inactive); with LOX IMVI melanoma, 57% (inactive); in the test with SK-MEL-28 melanoma, 91.7% (inactive).

`CC1(C)CC(=O)C2=C(C1)OC(N)=C(c1nc3ccccc3[nH]1)C2c1ccc(Cl)cc1` (stereo not given): the growth with HCT-15 colon was 39.8% (inactive) and 106% (inactive); with HT29 colon it was 86.8% (inactive) and 115% (inactive); with SNB-75 CNS, 65.4% (inactive) and 124% (inactive); with SNB-19 CNS it was 50% (inactive) and 99.9% (inactive); with U251 CNS it was 45.1% (inactive) and 112% (inactive); in the test with PC-3 prostate it was 35.6% (inactive) and 107% (inactive). Also, the growth in the test on SK-MEL-5 melanoma was -40.8% (active) and 104% (inactive); in the test with UACC-62 melanoma, -22.9% (active) and 94.3% (inactive); with LOX IMVI melanoma, 42.9% (inactive) and 107% (inactive); with SK-MEL-28 melanoma, 30.1% (inactive) and 109% (inactive).
